MRP resist rev: reversal of MRP1-mediated doxorubicin resistance, primary screen, H69AR cells, doxorubicin co-treatment; H69AR cells + 2 uM doxorubicin, CellTiter-Glo, 72 h; differential viability (reversal), % at 10 µM; actives 0.04% (n = 85,000);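 active = viability drop by adding the cancer drug above about 55%, with treated viability meeting a 40% cutoff, limit read from the data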;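 note: viability without doxorubicin minus viability with 2 µM doxorubicin for each compound; larger differential means the compound sensitizes cells more to doxorubicin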
E-sel TNF inh: E-selectin induction blockers in HUVEC – imaging, immunofluorescence, high content, primary screen | inhibition, % at 2 µM | actives 0.71% (n = 120,000) | HUVEC TNFa-induced E-selectin immunofluorescence;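 active = inhibition above the batch mean plus 3 SD, and confirmed as a hit on visual image review, cut at about 43% in these data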;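 note: 0% = TNF-stimulated DMSO wells and 100% = unstimulated control wells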
VCAM1 TNFa inh: inhibitors of TNFa-induced VCAM1 expression, primary screen, imaging, HUVEC, TNFa stimulus, immunofluorescence. actives 0.48% (n = 95,000). inhibition, % at 2 µM. AID 802, 2007. HUVEC TNFa-induced VCAM-1 immunofluorescence, high-content imaging;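 active = inhibition above the batch mean plus 3 SD, with images confirmed as a hit by eye, cut at about 37% in these data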;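 note: 0% = TNF-stimulated DMSO wells and 100% = unstimulated control wells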
MRP1 act: H69AR viability gain despite doxorubicin, primary screen, MRP-1 activator project, H69AR cells, CellTiter-Glo. viability rescue. viability increase, % at 10 µM. actives 0.61% (n = 140,000). AID 799, 2007;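 active = viability gain under doxorubicin at or above a set limit, the compound median plus 3 SD, cut at about 4.7% in these data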;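 note: MRP-1 overexpressing cells given doxorubicin 25 µM after compound pretreatment; 18-22 h compound pretreatment then 72 h with doxorubicin before readout; 0% = doxorubicin-only wells and 100% = vehicle-treated cells without doxorubicin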
F-actin modifier: modifiers of F-actin cytoskeleton organization, primary screen, imaging, HUVEC, phalloidin staining, high-content imaging. inhibition, % at 2 µM. HUVEC TNFa F-actin phalloidin imaging. actives 0.18% (n = 91,000);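 active = inhibition above the batch mean plus 3 SD and confirmed as a hit by visual image inspection, cut at about 30% in these data, passing the limit was not always enough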
Numbers without * were called inactive; . = no result shown. An excerpt weighted towards active compounds, which were near 1.5% of everything screened.

SMILES | MRP resist rev | E-sel TNF inh | VCAM1 TNFa inh | MRP1 act | F-actin modifier
O=C(CS(=O)(=O)c1ccccc1)N1CCCCCC1 | -2.3 | 4.0 | 4.6 | -1.1 | 10.1
Cc1sc2nc(C3CC3)nc(N3CCN(S(=O)(=O)c4ccc(F)cc4)CC3)c2c1C | -20.9 | -6.7 | 6.7 | 6.6* | 10.5
O=C(Nc1cccc([N+](=O)[O-])c1)c1cnccn1 | . | -15.7 | . | -2.3 | .
CCOC(=O)CSc1nc2cc(C)ccc2cc1C#N | -16.6 | 17.7 | -21.0 | -4.4 | -17.0
Cc1cc2ncn(/N=C/c3ccc([N+](=O)[O-])o3)c2cc1C | . | . | 4.5 | -5.8 | 23.7
COc1cc(C2C3=C(Nc4ncnn42)c2ccccc2CC3)cc(OC)c1OC (stereo not given) | -36.5 | . | 88.1* | -2.8 | -10.5
O=C(CCN1C(=O)c2ccccc2C1=O)Nc1ccc(-c2nc3ccccc3s2)cc1 | . | . | . | 0.3 | .
Cn1c(SCC(=O)Nc2cccc3ccccc23)nc(O)cc1=O | . | 1.8 | -5.2 | -1.4 | -24.8
COc1ccc(CC(=O)OCc2cc3ccc(C)cc3[nH]c2=O)cc1 | -1.9 | . | 92.8* | -1.2 | -27.6
Cc1ccc(NC(=O)CSc2nc(O)cc(=O)n2C)cc1 | -9.4 | . | 9.3 | 8.5* | -0.3
COc1ccc(CNc2nc(NCc3ccc(OC)cc3)n(S(C)(=O)=O)n2)cc1 | 11.3 | 7.2 | -1.4 | 5.1* | -6.7
Cc1onc(-c2ccccc2Cl)c1C(=O)Nc1sc2c(c1C(N)=O)CCC(C)C2 (stereo not given) | 10.8 | 5.1 | -9.0 | 4.8* | 2.4
CCOc1ccc(-c2nc(C#N)c(N3CCN(C)CC3)o2)cc1 | 11.5 | -18.0 | 17.4 | 0.9 | 8.1
Cn1nnnc1SCc1ccc([N+](=O)[O-])cc1 | . | . | . | -0.1 | .
O=S(=O)(c1ccc2c(c1)OCCCO2)N1CCNCC1 | . | . | 84.0* | -1.3 | -40.3
O=C(c1ccco1)N(Cc1ccc([N+](=O)[O-])cc1)c1ccc(Br)cc1 | . | -21.8 | -28.0 | -0.8 | 7.2
CC(C)CC(=O)n1sc(NC(=O)c2ccccc2)nc1=O | . | 100.0* | 9.6 | 6.5* | 50.4
Cc1ccc(Nc2nc(-c3c(C)nc4ccccn34)cs2)cc1 | . | 1.1 | 93.2* | -4.6 | -69.6
COc1ccc(C2C/C(=N\O)C(C)(C)O2)cc1 (stereo not given) | 5.9 | . | -3.3 | -0.2 | 1.6
Cc1ccc(NC(=O)N(Cc2ccc3c(c2)OCO3)Cc2cc3cc4c(cc3[nH]c2=O)OCCO4)cc1 | 55.3* | -28.1 | -2.4 | -3.8 | 2.7
CSc1nnc2n(-c3ccccc3)c(=O)c3c4c(sc3n12)CCC4 | 20.4 | -16.5 | 57.9* | -0.8 | -11.1
O=C(Nc1cccn2ncnc12)c1ccccc1 | . | -32.9 | -18.6 | -0.4 | -4.7
CC1=NN(C(C#N)c2cccc([N+](=O)[O-])c2)C(C)(C)C1 (stereo not given) | . | . | . | -1.2 | .
CCOC(=O)c1ccc(-n2c(=S)sc3c(=O)[nH]c(C)nc32)cc1 | 15.8 | -15.5 | 87.0* | -2.3 | 11.5
CCOC(=O)CC(=O)CSc1nc2c(sc(=S)n2-c2ccccc2)c(=O)[nH]1 | -25.7 | . | -45.2 | -4.2 | 3.9
SMILES | MRP resist rev | E-sel TNF inh | VCAM1 TNFa inh | MRP1 act | F-actin modifier
CSc1cccc(NC(=O)C2CCCN(S(=O)(=O)c3ccc(F)cc3)C2)c1 (stereo not given) | -30.8 | 58.7* | 13.3 | -4.8 | 3.8
CCn1c(SCC(=O)Nc2ccccc2)nnc1C1CCCCC1 | 31.8 | 60.2* | -6.0 | 0.5 | 22.8
O=c1c2ccccc2nc(SCc2ccc([N+](=O)[O-])cc2)n1CCCO | . | -10.6 | . | 1.0 | .
CCOC(=O)c1nn(-c2ccccc2)c2nnc(Cc3ccccc3)c(=O)n12 | . | . | . | 1.8 | .
COc1cccc(=O)c2c(C)n(-c3cc(C)cc(C)c3)c(C)c12 | . | 67.4* | -18.7 | 1.3 | -9.0
Cc1onc(-c2ccccc2Cl)c1C(=O)OCC(=O)Nc1ccc2c(c1)OCO2 | 11.5 | -5.7 | . | 5.7* | .
O=[N+]([O-])c1cccc(/C=N\N2CCN(Cc3ccccc3Cl)CC2)c1 | 12.9 | -1.5 | 1.6 | 4.8* | 5.1
Cc1nc2c(sc3nc4c(cc32)COC(C)(C)C4)c(=O)n1Cc1ccccc1 | 5.7 | 15.0 | 4.6 | 2.7 | 5.2
CCOC(=O)c1ccc(N2C(=O)c3n[nH]c(C)c3C2c2ccc(OC)cc2)cc1 (stereo not given) | 11.6 | . | 7.1 | 0.3 | -23.8
C=CCn1c(COc2ccc(Cl)cc2)nnc1SCC(=O)N1CC(=O)Nc2ccccc21 | 16.5 | -14.8 | . | 4.7* | .
CC(Sc1nnc(-c2cccs2)n1Cc1ccccc1)C(=O)NCc1ccc2c(c1)OCO2 (stereo not given) | -31.0 | 80.4* | -9.6 | -1.3 | .
COc1ccc(C)cc1-n1nnnc1SCc1cn2ccsc2n1 | 11.1 | . | 12.9 | -1.2 | -9.8
CCCCCCC(=O)N/N=C1\CCCc2ccccc21 | . | . | . | -0.5 | .
O=C1CSC(c2ccccc2)N1c1nnc(C23CC4CC(CC(C4)C2)C3)s1 (stereo not given) | . | 2.2 | -7.0 | 1.4 | 3.9
CC(=O)Nc1cc(Cl)ccc1OS(=O)(=O)c1ccc(C)cc1 | . | . | . | -0.4 | .
CCCCNC(=S)N(C)/N=C/c1ccc(OCc2ccc(C(=O)OC)cc2)c(OC)c1 | . | . | . | -1.3 | .
CCCc1cc(-c2nc(-c3ccc(Br)cc3)cs2)ccn1 | . | . | . | 5.0* | .
COc1cccc(/C=N/NC(=O)C(=O)NCc2ccco2)c1OC | . | . | . | -2.4 | .
Cc1ccc(C2CC(=O)c3cnn(-c4nc(C)cc(C)n4)c3C2)cc1 (stereo not given) | . | . | . | -0.3 | .
CC12CCC3(CO)COC(c4ccccc4O1)C2C3 (stereo not given) | 9.2 | 55.2* | . | 3.2 | .
CCn1nc(C(=O)Nc2ccc(S(=O)(=O)Nc3nccs3)cc2)c2ccccc2c1=O | 5.5 | 60.9* | -25.0 | -1.1 | 1.5
Cc1ccc(-c2ccc(/C=N/NC(=O)CN3CCCC3)o2)cc1Cl | . | 3.9 | 4.4 | -2.0 | -0.2
CCOC(=O)C1CCCN(C(=O)COC(=O)c2cc(=O)c3ccccc3o2)C1 (stereo not given) | 7.7 | 63.6* | -5.0 | -1.9 | -18.4
CC(C)(C)NC(=O)C(c1c[nH]c2ccccc12)N(C(=O)Cn1nnc(-c2ccc(Cl)cc2)n1)c1ccccc1F (stereo not given) | . | . | . | -1.3 | .
COc1ccc(C(=O)c2c(C(F)(F)F)oc3c2C(=O)c2ccccc2C3=O)cc1 | -22.1 | -4.7 | 93.8* | -2.6 | -33.5
SMILES | MRP resist rev | E-sel TNF inh | VCAM1 TNFa inh | MRP1 act | F-actin modifier
CCCCCOc1ccc(CSc2ncn[nH]2)cc1 | 17.8 | -13.8 | 12.0 | 6.3* | 10.0
Cc1ccc(N(CC(=O)NCC2CCCO2)C(=O)Cn2nnc(-c3cccs3)n2)cc1 (stereo not given) | . | 10.3 | . | . | .
CCOC(=O)C1CCCN(Cc2ccccc2C)C1 (stereo not given) | 7.5 | . | . | -4.0 | .
CCOC(=O)/C(C#N)=C1/C=Cc2ccccc2N1CC | 3.6 | 53.1* | . | 1.3 | .
Cc1ccc(Cn2ccc(NC(=O)c3nn(C)cc3[N+](=O)[O-])n2)cc1 | . | . | . | 1.3 | .
O=C(O)c1cccc(CSc2nc(-c3ccc(Cl)cc3)cc(C(F)(F)F)n2)c1 | . | 25.7 | -12.8 | -4.5 | -4.2
CC(C)C[C@H](NC(=O)OC(C)(C)C)C(=O)N/N=C/C1=Cc2ccccc2OC1C (stereo not given in full) | 6.0 | -4.3 | 10.7 | -5.5 | 7.0
CC1CCN(c2cc(N3CCN(C(=O)c4ccc(F)c(F)c4)CC3)c([N+](=O)[O-])cc2F)CC1 | . | -5.7 | . | -2.5 | .
